TsaE inh = qHTS Assay for Inhibitors of YjeE; tRNA threonylcarbamoyladenosine biosynthesis protein TsaE (Escherichia coli (strain …; purified YjeE enzyme, qHTS inhibition assay; Potency, µM; 71,000 tested, 0.05% active
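Purified YjeE (10 uM) with BODIPY Texas Red-labeled ADP probe (2 uM); compounds pin-transferred, 15 min at room temperature. Binding inhibition read as decreased fluorescence polarization; ADP titration as control.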
BRCT inh red = qHTS Assay for Inhibitors of BRCT-Phosphoprotein Interaction (Red Fluorophore) | Breast cancer type 1 susceptibility protein (Homo sapiens), P38398 | BRCT-phosphopeptide binding, red fluorescence polarization | Potency, µM (doses to about 76.9 µM), without a hit: at the highest dose activity change, negative = inhibition, hits mostly inhibitors | 75,000 tested, 0.03% active | AID 892, 2007; note: % is set by controls: 0 for no effect and ±100 for the full control effect
Target sequence (P38398 whole entry, looked up): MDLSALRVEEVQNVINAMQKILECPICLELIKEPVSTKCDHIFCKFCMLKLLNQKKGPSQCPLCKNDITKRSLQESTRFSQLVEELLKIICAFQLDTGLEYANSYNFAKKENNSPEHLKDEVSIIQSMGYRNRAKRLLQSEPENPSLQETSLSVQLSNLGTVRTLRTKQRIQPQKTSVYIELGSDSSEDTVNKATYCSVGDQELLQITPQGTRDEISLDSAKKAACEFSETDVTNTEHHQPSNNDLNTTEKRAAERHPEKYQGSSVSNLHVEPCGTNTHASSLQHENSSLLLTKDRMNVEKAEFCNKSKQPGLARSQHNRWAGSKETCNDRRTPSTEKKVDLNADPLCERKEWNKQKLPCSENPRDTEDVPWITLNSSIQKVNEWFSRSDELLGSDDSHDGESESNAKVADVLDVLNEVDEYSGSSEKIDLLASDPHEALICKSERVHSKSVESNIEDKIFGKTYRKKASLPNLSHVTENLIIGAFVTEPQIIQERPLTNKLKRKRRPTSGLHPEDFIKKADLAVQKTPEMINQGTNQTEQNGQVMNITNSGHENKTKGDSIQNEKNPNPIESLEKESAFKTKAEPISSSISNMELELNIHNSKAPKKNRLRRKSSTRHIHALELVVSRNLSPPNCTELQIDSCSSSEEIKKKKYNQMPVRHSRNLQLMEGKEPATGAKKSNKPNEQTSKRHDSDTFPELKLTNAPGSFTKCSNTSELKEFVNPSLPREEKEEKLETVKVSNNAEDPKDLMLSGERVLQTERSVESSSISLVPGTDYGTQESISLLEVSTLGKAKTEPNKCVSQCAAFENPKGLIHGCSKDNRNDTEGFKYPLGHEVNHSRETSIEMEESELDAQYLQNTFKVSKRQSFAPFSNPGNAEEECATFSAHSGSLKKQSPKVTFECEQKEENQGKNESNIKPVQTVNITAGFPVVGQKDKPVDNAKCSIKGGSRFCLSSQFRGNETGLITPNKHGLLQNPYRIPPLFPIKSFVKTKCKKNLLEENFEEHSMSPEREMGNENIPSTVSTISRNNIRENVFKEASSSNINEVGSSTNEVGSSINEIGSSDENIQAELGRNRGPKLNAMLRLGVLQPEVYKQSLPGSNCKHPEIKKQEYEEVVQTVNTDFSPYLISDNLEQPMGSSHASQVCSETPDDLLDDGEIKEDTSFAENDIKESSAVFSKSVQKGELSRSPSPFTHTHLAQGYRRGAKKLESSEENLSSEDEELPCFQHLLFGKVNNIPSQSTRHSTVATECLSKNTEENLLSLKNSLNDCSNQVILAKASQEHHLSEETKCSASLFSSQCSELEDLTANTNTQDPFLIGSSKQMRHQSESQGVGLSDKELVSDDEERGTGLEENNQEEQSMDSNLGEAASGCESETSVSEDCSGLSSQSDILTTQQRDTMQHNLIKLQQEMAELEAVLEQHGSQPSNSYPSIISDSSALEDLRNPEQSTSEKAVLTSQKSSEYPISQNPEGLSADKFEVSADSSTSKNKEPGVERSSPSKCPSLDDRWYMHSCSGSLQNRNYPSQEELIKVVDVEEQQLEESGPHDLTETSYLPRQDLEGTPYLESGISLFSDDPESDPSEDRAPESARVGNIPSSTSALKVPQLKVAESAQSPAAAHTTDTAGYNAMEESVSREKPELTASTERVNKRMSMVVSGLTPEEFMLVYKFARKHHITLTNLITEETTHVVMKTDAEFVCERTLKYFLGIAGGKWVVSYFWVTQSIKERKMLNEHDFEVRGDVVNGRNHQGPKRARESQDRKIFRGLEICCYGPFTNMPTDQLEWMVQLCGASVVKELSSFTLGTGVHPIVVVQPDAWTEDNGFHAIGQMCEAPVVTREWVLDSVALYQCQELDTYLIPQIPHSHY
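Fluorescence polarization: 100 nM His-tagged BRCA1 BRCT with 100 nM TAMRA-labelled phospho-BACH1 decapeptide, phosphate buffer pH 7.3 with 150 mM NaCl, DTT, 0.01% Tween 20; 12 min RT. Binding inhibition seen as FP decrease.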
BRCT inh green = qHTS Assay for Inhibitors of BRCT-Phosphoprotein Interaction (Green Fluorophore); Breast cancer type 1 susceptibility protein (Homo sapiens), P38398; BRCA1 BRCT-phosphopeptide binding, green fluorescence polarization; Potency, µM (series often up to 76.9 µM), inactives show at the top dose activity change, negative = inhibition, actives largely listed as inhibitors; 75,000 tested, 0.05% active; AID 875, 2007;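 note: potency is the fitted concentration of half-maximal effect; plate controls were peptide without protein for full effect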
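Compounds were incubated for 12 min at room temperature with a complex of 100 nM fluorescein-tagged pBACH1 decapeptide and 250 nM His-tagged BRCT protein. Buffer was phosphate pH 7.3 with EDTA, DTT and Tween 20. Disruption of binding lowers the polarization signal.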
Tau fil binding = qHTS Assay for Tau Filament Binding; Microtubule-associated protein tau (Homo sapiens), P10636; recombinant tau filaments, thioflavin S fluorescence, 15 h; filaments grown with octadecylsulfate alongside compound; Potency, µM (highest dose often 57.1 µM), for inactives: at the top dose activity change, negative = inhibition; 71,000 tested, 2% active;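 note: potency is the fitted concentration of half-maximal effect; % is set by controls: 0 for no effect and ±100 for the full control effect; actives lower thioflavin S fluorescence by blocking filaments or displacing dye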
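Recombinant tau protein (human, 1 uM final) plus 30 uM ODS in HEPES pH 7.4 with NaCl, DTT and thioflavine S. Compound present from the start; fluorescence at 510 nm after 15 h, 37 C.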
ALOX15 inhib = qHTS Assay for Inhibitors of 15-hLO (15-human lipoxygenase); Polyunsaturated fatty acid lipoxygenase ALOX15 (Homo sapiens), P16050; purified 15hLO-1, xylenol orange hydroperoxide absorbance; Potency, µM (top dose mostly 57.1 µM), inactives show at the top dose activity change, negative = inhibition, hits mostly inhibitors; 74,000 tested, 1.4% active; note: potency is the fitted concentration of half-maximal effect; % is set by controls: 0 for no effect and ±100 for the full control effect; nearly all actives have a fitted effect of over 55% in size
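Readout: Fe(III)-xylenol orange absorbance, 573-to-405 nm ratio as reaction progress. Enzyme 40 nM purified human 15hLO-1, substrate 50 uM arachidonic acid, 6 min RT after 15 min compound preincubation; Hepes pH 7.5 buffer with Triton X-100.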
Pol III holo inh = qHTS Assay for Inhibitors of DNA Polymerase III Holoenzyme System; 71,000 tested, 0.25% active; AID 603, 2007; reconstituted DNA polymerase III holoenzyme replication, biochemical; Potency, µM (titrated, usually from 57.1 µM), inactives show at the highest dose activity change, negative = inhibition; note: potency is the fitted concentration of half-maximal effect; % is set by controls: 0 for no effect and ±100 for the full control effect
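Reconstituted *E. coli* holoenzyme (0.35 nM Pol III, 1 nM beta, 154 nM SSB, 2 nM primase) was preincubated with compound for 15 min at RT. Synthesis on 1.4 nM ssM13Gori ran 35 min, then was stopped with PicoGreen/EDTA and read as dsDNA fluorescence.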
* hit, by the source's call; i = inactive; ? = inconclusive; · = no result given; ! = not active in a repeat; [ ] = dose if it differs, or a comment. A selection: hits, their analogues and other compounds. The true share with any hit is near 3.1%. Calls come from the whole dose curve; as a rule, active = well fitted curve in the direction sought with a large enough effect; inconclusive = small, poorly fitted or top-dose-only effect, or another doubt; inactive = no such curve, though single readings can be large; an effect the other way counts as inactive or inconclusive.

SMILES	TsaE inh	BRCT inh red	BRCT inh green	Tau fil binding	ALOX15 inhib	Pol III holo inh
Cc1cc(C)c2c3c(c(-c4ccccc4)n2n1)c(=O)n(C)c(=O)n3C	i	-1%	4%	27%[11.4 µM]	0%[11.4 µM]	-4%[11.4 µM]
C[C@@H](CN1c2ccccc2Sc2ccccc21)N(C)C	i	0%[34.4 µM]	-2%[34.4 µM]	13µM*!	16µM*!	-3%[25.6 µM]
CCOC(=O)c1sc(=S)n(-c2cc(OC)ccc2OC)c1N	i	0%	-1%	0%	13µM*	-7%
Cc1c(C)n(CC(O)CN2CCCCCC2)c2ccccc12 (stereo not drawn)	i	0%	-3%	13µM*	?	10%
NC(=O)c1sc2nc3c(c(-c4ccco4)c2c1N)CCC3	i	-2%	0%	16µM*	-23%	-4%
CS(=O)(=O)c1sc2nc(-c3cccs3)cc(-c3ccccc3)c2c1N	i	-5%	3%	7.9µM*	?	0%
N#CC1=C2SCN(Cc3ccco3)CN2C(=O)CC1c1cccc2ccccc12 (stereo not drawn)	i	0%	-5%	?	7.9µM*	-1%
CO/N=C(/C)CCC(=O)OC[C@@H]1O[C@H](c2ccccc2)C=C[C@@H]1Oc1ccc(OC)cc1	·	1%[15.4 µM]	-2%[15.4 µM]	·	1%[11.4 µM]	·
CN(C)c1ccc(O)c2c1C[C@@H]1C[C@H]3C(N(C)C)C(=O)C(C(N)=O)=C(O)[C@@]3(O)C(=O)C1=C2O (stereo partly drawn)	·	-15%	-1%[3.08 µM]	·	2%	·
Cn1cccc1C(=O)OCC(=O)c1cc2ccccc2o1	i	1%	1%	16µM*	-7%	-2%
CC1Cc2ccccc2N1C(=O)c1cccnc1 (stereo not drawn)	i	-2%	1%	3%	3%	3%
O=C1C(=C2CCCCC2)SC(=S)N1Cc1ccco1	i	2%	2%	-24%[11.4 µM]	4µM*	1%[11.4 µM]
CS(=O)(=O)Nc1cccc(-c2nccc(-n3ccnc3)n2)c1	i	1%	2%	-12%	20µM*	-13%
CCn1c(N)c(C(=O)NCC2CCCO2)sc1=S (stereo not drawn)	i	0%	-3%	7%	10µM*	-2%
Cc1cc(C)n2c(SC/C(O)=C(\C#N)c3nc4ccccc4[nH]3)nnc2n1	i	-1%	3%	10µM*	-29%	-7%
O=C(O)CSc1n[nH]c(=O)[nH]c1=O	i	1%[15.4 µM]	-2%[15.4 µM]	-4%[11.4 µM]	10%[11.4 µM]	-5%[11.4 µM]
N#Cc1c2c(c(NCc3ccco3)n3c1nc1ccccc13)CCC2	i	-1%	2%	-17%	5µM*	-8%
CCOC(=O)C1=C(C)NC(SCC(=O)OC)=C(C#N)C1c1ccc(C(=O)OC)cc1 (stereo not drawn)	i	-1%	3%	-26%	5µM*	-2%
NC(=O)OC[C@H](O)COc1ccc(Cl)cc1	i	-1%[34.4 µM]	0%[34.4 µM]	-5%[25.6 µM]	18%[25.6 µM]	-1%[25.6 µM]
O=c1c2ccccc2nc2n1CCC2	?	1%	-1%	2%	3.2µM*	-10%
CCN(CC)C(=O)C(C)N(C#N)c1nc(NC(C)C)nc(NC(C)C)n1 (stereo not drawn)	i	0%	-1%	-13%	-5%	2%
CC(C)C[C@H](NC(=O)[C@@H](NC(=O)N[C@@H](Cc1ccccc1)C(=O)O)[C@H]1CCN=C(N)N1)C(=O)N[C@H](C=O)Cc1ccccc1	i	·	·	?	·	-5%
CCOc1ccc(NC(=O)Nc2ccc3nccnc3c2)cc1	i	0%	-2%	25µM*	-11%	-2%
CN1CCN(c2ncc3nc(-c4cc(F)cc(F)c4)c(=O)n(C)c3n2)CC1	i	1%	-1%	-17%	6%	-3%
O=c1c2ccccc2nnn1CSc1nnc(-c2cccnc2)n1-c1ccccc1F	i	2%	0%	22%	1%	-1%
SMILES	TsaE inh	BRCT inh red	BRCT inh green	Tau fil binding	ALOX15 inhib	Pol III holo inh
CN1CCN(c2ccncc2S(=O)(=O)N2CCN(C)CC2)CC1	i	1%[15.4 µM]	0%[15.4 µM]	-4%[11.4 µM]	13%[11.4 µM]	-10%[11.4 µM]
CCCCCCn1c(-c2ccco2)nc2oc3cc(OC)ccc3c(=O)c2c1=O	?	-1%	-2%	3.2µM*	-26%	7%
CCOC(=O)[C@@H](O)Cc1cnc2ccccc2n1	i	1%[15.4 µM]	5%[15.4 µM]	5µM*	-1%[11.4 µM]	-3%[11.4 µM]
COc1ccccc1CNc1nc(-c2ccc(C(=O)N(C)C)cc2)nc2ccccc12	i	-1%	0%	-6%	-5%	3%
C=CCn1c(=O)/c(=C/c2ccc(C)o2)s/c1=C(/C#N)C(=O)c1ccccc1	i	3%	29%	46%	16µM*	-1%
CC(C)CC(/C(O)=C(\C#N)c1nc2ccccc2[nH]1)N1C(=O)c2ccccc2C1=O (stereo not drawn)	i	0%	1%	13µM*	-4%	-3%
O=C1C(=O)N(Cc2ccc(Cl)c(Cl)c2)c2ccccc21	i	-2%	-8%	32µM*	10µM*	2%
N#CC(C(=O)NCc1ccco1)c1nc2ccccc2nc1N1CCOCC1 (stereo not drawn)	i	0%	0%	4µM*	-11%	-9%
O=C1C2C3CCCC3=C3CCCC3C2C(=O)N1c1ccccc1 (stereo not drawn)	i	0%	1%	1%	20µM*	-2%
O=C(NC[C@H]1CCCCN1)c1cc(OCC(F)(F)F)ccc1OCC(F)(F)F	i	-2%	-2%	40µM*!	-3%[25.6 µM]	-3%
Cc1cccc(CN(C)CCc2ccccn2)c1	i	-1%	-4%	24%[11.4 µM]	-7%[11.4 µM]	7%[11.4 µM]
O=C1Nc2ccc(S(=O)(=O)N3CCOCC3)c3cccc1c23	i	1%	-1%	-2%	4%	-4%
Cc1ccccc1-c1nccc(-n2ccnc2)n1	i	1%	2%	2%	?	-16%
COc1ccccc1Cn1c(-c2ccco2)nc2nc3ccccc3nc21	i	1%	4%	16µM*	-2%	-6%
CCCC1C(C(=O)OCC)=C(C)NC(C)=C1C(=O)OCC	·	-5%	-7%	·	-3%	·
CC1CCN(c2nc(-c3ccncc3)nc3ccccc23)CC1	i	-1%	4%	5%	-8%	2%
CCOC(=O)C1CCN(C(=O)Nc2ccc3c(c2)nc(C)n3C)CC1	i	-1%	-6%	2%	2%	-7%
COc1ccc2[nH]cc(CCNc3ncncc3-c3ccc(N(C)C)cc3)c2c1	i	0%	0%	25µM*	-2%	-5%

Compound activity: PubChem, National Center for Advancing Translational Sciences (NCATS)
